This is part of a sample that, as a whole, favours compounds with a hit. Of some 79,000 tested, about 15% had one in any assay. Calls of active or inactive are those of the source. No stated cut-off is given here; in the data, active means growth inhibition above about 70%; inactive means the rest.
Experiments:
[1] = NCI Yeast Anticancer Drug Screen. Data for the wt1 strain (AID 149);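 further: 0% = growth of vehicle-treated wt1 cultures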; details: S. cerevisiae wt1 strain (SPY 50644) growth inhibition, active compounds read high
Procedure, shortened: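 Readout: yeast growth inhibition, normalised to vehicle controls, in the wt1 strain exposed to test compounds.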

[2] = NCI Yeast Anticancer Drug Screen. Data for the rad50EPP+ strain (AID 151);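 further: 0% = growth of vehicle-treated control cultures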; details: S. cerevisiae rad50 mutant strain, active compounds read high
Procedure, shortened: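 Yeast strain carrying rad50 alteration (rad50EPP+) exposed to compounds; growth inhibition measured relative to vehicle-treated controls.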

[3] = NCI Yeast Anticancer Drug Screen. Data for the rad50 strain (AID 155);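 further: 0% = growth of vehicle-only cultures of the same strain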; details: S. cerevisiae rad50 strain growth inhibition, active compounds read high
Procedure, shortened: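 Compounds were tested on a yeast strain with an engineered DNA damage repair alteration; the reported value is growth inhibition normalised to vehicle treatment.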

[4] = NCI Yeast Anticancer Drug Screen. Data for the mec2-1 strain (AID 157); details: S. cerevisiae mec2-1 strain, active compounds read high
Procedure, shortened: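 mec2-1 yeast strain, carrying an alteration in DNA damage repair or cell cycle control, was exposed to compounds; growth inhibition was measured relative to vehicle-treated controls.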

[5] = NCI Yeast Anticancer Drug Screen. Data for the sgs1 mgt1 strain (AID 161);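 further: 0% = growth of cultures given vehicle only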; details: S. cerevisiae sgs1 mgt1 strain, active compounds read high
Procedure, shortened: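 Compounds are added to genetically altered yeast, and growth is compared with cultures given vehicle alone to give percent inhibition.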

[6] = NCI Yeast Anticancer Drug Screen. Data for the cln2 rad14 strain (AID 165);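 further: 0% = growth equal to vehicle treated cultures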; details: S. cerevisiae cln2 rad14 strain, active compounds read high
Procedure, shortened: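 Yeast carrying cln2 and rad14 alterations (cell cycle control and DNA damage repair) were exposed to compounds. Growth inhibition was measured against vehicle-treated controls.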

[7] = NCI Yeast Anticancer Drug Screen. Data for the bub3 strain (AID 167); details: S. cerevisiae bub3 mutant strain, active compounds read high
Procedure, shortened: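 Growth of a checkpoint-deficient yeast mutant is measured after compound exposure. Values represent inhibition relative to vehicle.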

[8] = NCI Yeast Anticancer Drug Screen. Data for the sgs1 strain (AID 173);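 further: 0% = growth of vehicle-only control cultures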; details: S. cerevisiae sgs1 mutant, active compounds read high
Procedure, shortened: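 Yeast mutant strains carrying defined defects in DNA damage repair or cell cycle control were exposed to test compounds. Growth inhibition was scored against vehicle-treated controls.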

[9] = NCI Yeast Anticancer Drug Screen. Data for the mlh1 rad18 strain (AID 175); details: S. cerevisiae mlh1 rad18 strain growth inhibition, active compounds read high
Procedure, shortened: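 Growth inhibition of the yeast strain was measured after compound exposure and expressed relative to vehicle-treated controls. The strain carries defined defects in DNA damage repair.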

[10] = NCI Yeast Anticancer Drug Screen. Data for the rad18 strain (AID 177); details: S. cerevisiae rad18 mutant growth inhibition, active compounds read high
Procedure, shortened: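 Yeast carrying a defined DNA damage repair alteration were exposed to compounds. Growth inhibition was expressed relative to vehicle-treated controls.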

[11] = NCI Yeast Anticancer Drug Screen. Data for the mgt1 strain (AID 153); details: S. cerevisiae mgt1 mutant growth inhibition, active compounds read high
Procedure, shortened: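 Yeast mgt1 strain (DNA repair/cell-cycle alteration panel) exposed to compounds; growth inhibition measured relative to vehicle-treated controls.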

[12] = NCI Yeast Anticancer Drug Screen. Data for the rad14 strain (AID 159);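 further: 0% = growth of vehicle-treated control cultures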; details: S. cerevisiae rad14 strain growth inhibition, active compounds read high
Procedure, shortened: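 Compound-treated yeast with a defined DNA-repair lesion; growth inhibition normalised to vehicle-treated cultures.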

[13] = NCI Yeast Anticancer Drug Screen. Data for the wt2 strain (AID 169);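 further: 0% = growth of vehicle-treated yeast cultures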; details: S. cerevisiae wt2 strain growth inhibition, active compounds read high
Procedure, shortened: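 Yeast cells were exposed to test compounds, and growth inhibition was measured relative to vehicle-treated controls.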

[14] = NCI Yeast Anticancer Drug Screen. Data for the CLN2oe strain (AID 163);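 further: 0% = growth of vehicle-only control cultures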; details: S. cerevisiae CLN2oe strain, active compounds read high
Procedure, shortened: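 Yeast cells carrying a defined cell-cycle control alteration were exposed to test compounds. Growth inhibition was scored against vehicle-treated control cultures.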

[15] = at 5.0 µM (retest, dose inferred, filed as 0.5)
[16] = at 50.0 µM (retest, dose inferred, filed as 5.0)

Measured: growth inhibition

Cc1ccc(C(C)C)c(C(=C2C=CC(=[N+](C)C)C=C2)c2c(C(C)C)ccc(C)c2O)c1O
inactive: [1]; at 1.2 µM 1% | [1]; at 3.7 µM -2% | [2]; at 1.2 µM -1% | [2]; at 3.7 µM 1% | [2]; at 11.0 µM -1% | [2]; at 33.0 µM -3% | [2]; at 100.0 µM -8% | [3]; at 1.2 µM 4% | [3]; at 3.7 µM 16% | [4]; at 1.2 µM -1% | [4]; at 3.7 µM 16% | [4]; [15] 53% | [5]; [15] 66% | [6]; [15] 51% | [7]; at 1.2 µM 3% | [7]; at 3.7 µM 8% | [7]; [15] 35% | [8]; at 1.2 µM 0% | [8]; at 3.7 µM 14% | [9]; [15] 63% | [10]; at 1.2 µM -2% | [10]; at 3.7 µM 25%
active: [1]; at 11.0 µM 98% | [1]; at 33.0 µM 95% | [1]; at 100.0 µM 86% | [3]; [15] 84% | [3]; at 11.0 µM 97% | [3]; at 33.0 µM 93% | [3]; [16] 93% | [3]; at 50.0 µM 96.7% | [3]; at 100.0 µM 81% | [4]; at 11.0 µM 98% | [4]; at 33.0 µM 96% | [4]; [16] 96% | [4]; at 50.0 µM 97.5% | [4]; at 100.0 µM 88% | [5]; [16] 96% | [5]; at 50.0 µM 97.3% | [6]; [16] 94% | [6]; at 50.0 µM 95.2% | [7]; at 11.0 µM 97% | [7]; at 33.0 µM 93% | [7]; [16] 97% | [7]; at 50.0 µM 95.3% | [7]; at 100.0 µM 81% | [8]; at 11.0 µM 97% | [8]; at 33.0 µM 94% | [8]; at 100.0 µM 82% | [9]; [16] 94% | [9]; at 50.0 µM 96.9% | [10]; at 11.0 µM 98% | [10]; at 33.0 µM 95% | [10]; at 100.0 µM 80%

NCC(O)CSCc1ccc(Cl)cc1 (stereo not drawn)
active: [6]; at 50.0 µM 86.5% | [7]; at 50.0 µM 74.1% | [9]; at 50.0 µM 82.8%
inactive: [1]; at 1.2 µM -3% | [1]; at 3.7 µM -5% | [1]; at 11.0 µM -3% | [1]; at 33.0 µM -3% | [1]; at 100.0 µM 0% | [2]; at 1.2 µM -3% | [2]; at 3.7 µM -4% | [2]; at 11.0 µM 1% | [2]; at 33.0 µM -5% | [2]; at 100.0 µM -2% | [11]; at 1.2 µM -4% | [11]; at 3.7 µM -2% | [11]; at 11.0 µM -2% | [11]; at 33.0 µM 0% | [11]; at 100.0 µM 7% | [3]; at 1.2 µM -2% | [3]; at 3.7 µM 2% | [3]; [15] 5% | [3]; at 11.0 µM 2% | [3]; at 33.0 µM 7% | [3]; [16] 5% | [3]; at 50.0 µM 0.9% | [3]; at 100.0 µM 17% | [12]; at 1.2 µM -2% | [12]; at 3.7 µM -2% | [12]; at 11.0 µM 3% | [12]; at 33.0 µM 7% | [12]; at 100.0 µM 34% | [5]; [15] -7% | [5]; [16] 25% | [5]; at 50.0 µM 31% | [6]; [15] -7% | [6]; [16] 10% | [7]; at 1.2 µM -2% | [7]; at 3.7 µM -2% | [7]; [15] -13% | [7]; at 11.0 µM 1% | [7]; at 33.0 µM 20% | [7]; [16] 64% | [7]; at 100.0 µM 42% | [13]; at 1.2 µM -6% | [13]; at 3.7 µM -9% | [13]; at 11.0 µM -4% | [13]; at 33.0 µM 1% | [13]; at 100.0 µM -8% | [8]; at 1.2 µM -9% | [8]; at 3.7 µM 12% | [8]; at 11.0 µM -16% | [8]; at 33.0 µM 7% | [8]; at 100.0 µM 42% | [9]; [15] -5% | [9]; [16] 18% | [10]; at 1.2 µM -5% | [10]; at 3.7 µM -1% | [10]; at 11.0 µM 0% | [10]; at 33.0 µM -2% | [10]; at 100.0 µM 11%

Cc1ccc(Nc2n[nH]c(=S)s2)cc1C
active: [1]; at 100.0 µM 81% | [3]; [15] 93% | [3]; [16] 94% | [3]; at 50.0 µM 78.8% | [3]; at 100.0 µM 84% | [4]; [15] 96% | [4]; [16] 95% | [4]; at 100.0 µM 79% | [5]; [16] 90% | [14]; at 100.0 µM 76% | [6]; [16] 92% | [7]; [16] 91% | [7]; at 100.0 µM 80% | [13]; at 100.0 µM 85% | [8]; at 100.0 µM 77% | [9]; [15] 99% | [9]; [16] 99% | [10]; at 100.0 µM 87%
inactive: [1]; at 1.2 µM -23% | [1]; at 3.7 µM -22% | [1]; at 11.0 µM -19% | [1]; at 33.0 µM 1% | [2]; at 1.2 µM -7% | [2]; at 3.7 µM -5% | [2]; at 11.0 µM -21% | [2]; at 33.0 µM -9% | [2]; at 100.0 µM 48% | [3]; at 1.2 µM 14% | [3]; at 3.7 µM 17% | [3]; at 11.0 µM 21% | [3]; at 33.0 µM 54% | [4]; at 1.2 µM 1% | [4]; at 3.7 µM 0% | [4]; at 11.0 µM 10% | [4]; at 33.0 µM 11% | [4]; at 50.0 µM 67.7% | [5]; [15] 5% | [14]; at 1.2 µM 3% | [14]; at 3.7 µM -8% | [14]; at 11.0 µM -5% | [14]; at 33.0 µM -10% | [6]; [15] 65% | [7]; at 1.2 µM 6% | [7]; at 3.7 µM 12% | [7]; [15] 38% | [7]; at 11.0 µM 18% | [7]; at 33.0 µM 36% | [13]; at 1.2 µM -33% | [13]; at 3.7 µM -23% | [13]; at 11.0 µM -28% | [13]; at 33.0 µM 28% | [8]; at 1.2 µM -28% | [8]; at 3.7 µM -35% | [8]; at 11.0 µM -28% | [8]; at 33.0 µM 28% | [9]; at 50.0 µM 69.7% | [10]; at 1.2 µM 1% | [10]; at 3.7 µM -1% | [10]; at 11.0 µM 12% | [10]; at 33.0 µM 67%

— PubChem BioAssay (NCI)
